This passage reports residual activity results from ChEMBL document CHEMBL2218924, “A broad activity screen in support of a chemogenomic map for kinase signalling research and drug discovery” (Biochem J, 2013).

The target in experiment [1] is Tyrosine-protein kinase SYK (Homo sapiens) (UniProt P43405). The conditions noted are these: at 10 µM.
Experiment [2] concerns the target T1, Mitogen-activated protein kinase kinase kinase 7 (Homo sapiens) (UniProt O43318).
T1 sequence (whole entry): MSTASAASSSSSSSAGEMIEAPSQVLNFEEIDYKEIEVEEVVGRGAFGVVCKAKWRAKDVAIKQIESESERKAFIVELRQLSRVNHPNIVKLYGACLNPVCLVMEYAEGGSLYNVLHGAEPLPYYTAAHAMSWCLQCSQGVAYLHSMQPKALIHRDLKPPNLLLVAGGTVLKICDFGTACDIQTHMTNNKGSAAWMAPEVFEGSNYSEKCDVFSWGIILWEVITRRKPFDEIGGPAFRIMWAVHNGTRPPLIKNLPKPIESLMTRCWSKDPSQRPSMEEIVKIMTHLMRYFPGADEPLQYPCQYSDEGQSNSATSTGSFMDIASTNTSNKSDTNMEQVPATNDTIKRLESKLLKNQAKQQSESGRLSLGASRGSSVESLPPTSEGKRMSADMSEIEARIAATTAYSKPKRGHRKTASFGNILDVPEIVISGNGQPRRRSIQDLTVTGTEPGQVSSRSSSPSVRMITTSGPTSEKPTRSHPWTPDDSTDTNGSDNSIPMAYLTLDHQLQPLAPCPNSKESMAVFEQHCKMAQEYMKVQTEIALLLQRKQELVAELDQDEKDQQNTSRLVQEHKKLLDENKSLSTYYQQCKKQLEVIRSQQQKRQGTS
As to conditions: at 1 µM.

The target of experiment [3] is T1, Mitogen-activated protein kinase kinase kinase 7 (Homo sapiens). As to conditions: at 10 µM.
The target of experiment [4] is T2, Serine/threonine-protein kinase TAO1 (Homo sapiens) (UniProt Q7L7X3).
T2 sequence (whole entry): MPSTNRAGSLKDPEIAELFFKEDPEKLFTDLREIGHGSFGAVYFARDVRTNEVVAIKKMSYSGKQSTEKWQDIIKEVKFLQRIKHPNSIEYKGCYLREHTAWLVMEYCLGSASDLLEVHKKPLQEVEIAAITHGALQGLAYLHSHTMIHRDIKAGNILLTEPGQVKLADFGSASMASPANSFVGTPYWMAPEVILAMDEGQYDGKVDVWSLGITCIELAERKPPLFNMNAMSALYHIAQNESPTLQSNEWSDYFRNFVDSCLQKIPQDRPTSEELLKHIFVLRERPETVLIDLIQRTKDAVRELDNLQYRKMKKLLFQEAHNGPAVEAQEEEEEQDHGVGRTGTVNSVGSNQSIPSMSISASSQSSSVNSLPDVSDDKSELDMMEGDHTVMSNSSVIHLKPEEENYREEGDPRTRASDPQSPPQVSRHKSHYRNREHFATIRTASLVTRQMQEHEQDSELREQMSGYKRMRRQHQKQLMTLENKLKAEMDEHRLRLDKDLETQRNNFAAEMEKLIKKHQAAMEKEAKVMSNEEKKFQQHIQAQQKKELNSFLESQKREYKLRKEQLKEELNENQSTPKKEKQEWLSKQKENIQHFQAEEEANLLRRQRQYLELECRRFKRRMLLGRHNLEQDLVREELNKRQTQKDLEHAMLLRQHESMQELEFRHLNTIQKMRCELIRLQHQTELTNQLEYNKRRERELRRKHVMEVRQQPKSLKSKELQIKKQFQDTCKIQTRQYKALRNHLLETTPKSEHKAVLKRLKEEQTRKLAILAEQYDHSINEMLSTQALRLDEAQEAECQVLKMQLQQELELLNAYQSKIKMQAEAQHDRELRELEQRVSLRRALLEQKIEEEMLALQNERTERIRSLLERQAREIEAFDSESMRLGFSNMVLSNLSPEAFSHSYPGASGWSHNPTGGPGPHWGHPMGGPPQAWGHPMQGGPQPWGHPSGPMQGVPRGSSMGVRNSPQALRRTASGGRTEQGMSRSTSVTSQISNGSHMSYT
As to conditions: at 1 µM.

Experiment [5] deals with T2, Serine/threonine-protein kinase TAO1 (Homo sapiens). As to conditions: at 10 µM.
The target in experiment [6] is T3, Serine/threonine-protein kinase TAO2 (Homo sapiens) (UniProt Q9UL54).
T3 sequence (whole entry): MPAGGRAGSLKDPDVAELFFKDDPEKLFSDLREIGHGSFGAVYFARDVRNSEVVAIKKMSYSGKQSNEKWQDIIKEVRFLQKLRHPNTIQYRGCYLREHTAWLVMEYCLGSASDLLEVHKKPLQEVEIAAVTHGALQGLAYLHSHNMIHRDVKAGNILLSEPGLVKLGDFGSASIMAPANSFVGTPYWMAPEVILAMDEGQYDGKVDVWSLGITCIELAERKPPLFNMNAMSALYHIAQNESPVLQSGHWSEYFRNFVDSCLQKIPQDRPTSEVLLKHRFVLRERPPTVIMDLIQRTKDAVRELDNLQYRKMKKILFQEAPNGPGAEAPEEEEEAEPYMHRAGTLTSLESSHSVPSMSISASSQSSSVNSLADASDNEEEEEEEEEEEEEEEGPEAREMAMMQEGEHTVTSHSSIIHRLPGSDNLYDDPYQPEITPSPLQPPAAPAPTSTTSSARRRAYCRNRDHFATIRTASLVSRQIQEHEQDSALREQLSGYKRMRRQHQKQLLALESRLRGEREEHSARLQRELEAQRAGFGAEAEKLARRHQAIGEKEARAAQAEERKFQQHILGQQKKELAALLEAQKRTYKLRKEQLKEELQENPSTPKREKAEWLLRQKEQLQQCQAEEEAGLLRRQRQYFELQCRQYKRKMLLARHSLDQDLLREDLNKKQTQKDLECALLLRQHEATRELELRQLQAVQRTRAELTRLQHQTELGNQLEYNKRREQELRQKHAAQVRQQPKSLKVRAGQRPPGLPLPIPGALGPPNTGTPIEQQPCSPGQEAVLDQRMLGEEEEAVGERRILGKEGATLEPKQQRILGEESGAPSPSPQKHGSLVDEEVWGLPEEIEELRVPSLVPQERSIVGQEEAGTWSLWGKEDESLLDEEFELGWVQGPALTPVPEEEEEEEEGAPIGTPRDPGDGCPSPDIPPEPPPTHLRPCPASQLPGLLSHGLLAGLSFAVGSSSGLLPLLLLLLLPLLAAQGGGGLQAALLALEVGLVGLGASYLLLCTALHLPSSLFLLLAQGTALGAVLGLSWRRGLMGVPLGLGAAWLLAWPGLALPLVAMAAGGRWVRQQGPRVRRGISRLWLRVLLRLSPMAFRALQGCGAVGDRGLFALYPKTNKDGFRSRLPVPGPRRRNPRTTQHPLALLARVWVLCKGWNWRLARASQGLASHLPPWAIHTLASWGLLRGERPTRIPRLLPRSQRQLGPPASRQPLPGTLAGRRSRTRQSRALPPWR
The conditions noted are these: at 1 µM.

The target in experiment [7] is T3, Serine/threonine-protein kinase TAO2 (Homo sapiens). As to conditions: at 10 µM.
In experiment [8] the target is T4, Serine/threonine-protein kinase TAO3 (Homo sapiens) (UniProt Q9H2K8).
T4 sequence (whole entry): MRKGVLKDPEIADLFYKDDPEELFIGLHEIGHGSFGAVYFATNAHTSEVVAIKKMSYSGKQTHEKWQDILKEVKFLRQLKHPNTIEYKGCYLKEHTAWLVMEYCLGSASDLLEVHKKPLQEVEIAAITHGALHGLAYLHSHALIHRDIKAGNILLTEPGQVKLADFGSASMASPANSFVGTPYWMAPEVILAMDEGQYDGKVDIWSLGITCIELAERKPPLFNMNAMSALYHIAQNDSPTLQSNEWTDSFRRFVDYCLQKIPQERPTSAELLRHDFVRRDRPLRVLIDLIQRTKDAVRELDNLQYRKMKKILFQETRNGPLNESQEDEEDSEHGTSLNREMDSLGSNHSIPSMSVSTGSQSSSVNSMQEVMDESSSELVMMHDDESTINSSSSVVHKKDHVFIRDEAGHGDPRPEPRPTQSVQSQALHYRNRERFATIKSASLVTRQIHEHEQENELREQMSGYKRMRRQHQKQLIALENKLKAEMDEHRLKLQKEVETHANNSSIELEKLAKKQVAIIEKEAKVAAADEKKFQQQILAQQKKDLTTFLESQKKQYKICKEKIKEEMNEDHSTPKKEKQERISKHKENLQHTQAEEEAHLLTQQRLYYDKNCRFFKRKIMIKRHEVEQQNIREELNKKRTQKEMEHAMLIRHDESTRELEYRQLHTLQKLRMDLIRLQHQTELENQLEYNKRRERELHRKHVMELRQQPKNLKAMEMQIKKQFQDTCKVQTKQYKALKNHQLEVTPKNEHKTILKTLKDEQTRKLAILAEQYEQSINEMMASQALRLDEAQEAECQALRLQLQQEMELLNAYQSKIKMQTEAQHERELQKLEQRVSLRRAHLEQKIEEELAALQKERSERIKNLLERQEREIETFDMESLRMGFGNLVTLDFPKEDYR
The conditions noted are these: at 1 µM.

Experiment [9] concerns the target T4, Serine/threonine-protein kinase TAO3 (Homo sapiens). As to conditions: at 10 µM.
Experiment [10] addresses T5, Serine/threonine-protein kinase TBK1 (Homo sapiens) (UniProt Q9UHD2).
T5 sequence (whole entry): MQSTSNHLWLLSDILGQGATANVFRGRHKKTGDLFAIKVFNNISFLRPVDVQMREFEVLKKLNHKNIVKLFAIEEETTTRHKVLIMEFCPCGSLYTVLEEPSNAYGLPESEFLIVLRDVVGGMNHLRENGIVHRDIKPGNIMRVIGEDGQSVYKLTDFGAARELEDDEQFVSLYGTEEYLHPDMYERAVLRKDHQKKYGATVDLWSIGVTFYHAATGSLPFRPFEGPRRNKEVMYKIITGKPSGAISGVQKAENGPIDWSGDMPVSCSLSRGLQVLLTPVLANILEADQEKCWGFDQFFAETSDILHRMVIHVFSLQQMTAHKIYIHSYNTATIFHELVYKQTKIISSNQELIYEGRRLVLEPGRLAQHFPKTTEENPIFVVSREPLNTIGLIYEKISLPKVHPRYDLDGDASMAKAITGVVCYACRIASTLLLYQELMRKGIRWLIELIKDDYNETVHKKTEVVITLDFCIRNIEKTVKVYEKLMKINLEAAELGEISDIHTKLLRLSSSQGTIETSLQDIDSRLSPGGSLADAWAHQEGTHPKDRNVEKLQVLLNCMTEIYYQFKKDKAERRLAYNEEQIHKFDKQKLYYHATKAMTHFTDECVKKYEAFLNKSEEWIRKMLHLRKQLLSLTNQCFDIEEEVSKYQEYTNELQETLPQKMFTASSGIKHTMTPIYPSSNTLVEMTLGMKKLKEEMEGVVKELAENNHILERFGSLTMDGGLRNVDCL
The conditions noted are these: at 1 µM.

In the case of `CCOc1cc2ncnc(Nc3cccc(Br)c3)c2cc1OCC`, the residual activity came out at 58% in experiment [1]; 95% in experiment [2]; 83% in [3]; 86% in experiment [4]; 73% in experiment [5]; 101% in experiment [6]. The residual activity in [7] came to 84%; in [8], 100%; in [9] it was 81%; in [10], 70%.
